# Assay results published in PubChem BioAssay (EPA / NIEHS).
# Inconclusive results are not listed. The source made the active and inactive calls. The calls were made as follows, unless noted: active = hit-call score of the fitted dose curve at least 0.9, where 1 is the maximum; inactive = score below 0.9.
# System: not listed separately
# Test: CCTE_Harrill_HTTr_Viability_PRF_DMEM_24hr: (Pilot) CCTE's 24-hour Cell Viability Assessment for the High-Throughput Transcriptomics (HTTr) Platform, in MCF-7 cells cultured in phenol red-free DMEM + 10% charcoal-stripped fetal bovine serum, Harrill Lab (AID 2283980)
# Source text: This is a cell-based assay that evaluates cell viability using high content imaging to evaluate membrane integrity using propidium iodide dye exclusion in a 384 well format.One of seven assay components measured from the CCTE_Harrill_HTTr_Viability assay. This was part of a pilot experiment. This is a cell-based assay that evaluates cell viability in MCF-7 cells cultured in phenol red-free DMEM + 10% charcoal-stripped fetal bovine serum. High content imaging is used to evaluate membrane integrity using propidium iodide dye exclusion. Measurements are taken at 24 hours after chemical dosing in 384-well format.The assay component endpoint CCTE_Harrill_HTTr_Viability_PRF_DMEM_24hr was analyzed with bidirectional fitting relation to DMSO as the negative control and baseline of activity. Using a type of viability reporter to understand changes in cytotoxicity, gain-of-signal activity can be used to evaluate membrane integrity using propidium iodide dye exclusion. To generalize the intended target to other relatable targets, this assay endpoint is annotated to cell cycle, where the subfamily is cytotoxicity.
# Chemicals were tested in MCF7 cells in an eight point dilution series with a twenty-four hour exposure duration.
row,SMILES,outcome
1,C=CCOC(=O)C(C)(C)OC(=O)c1cc(-n2c(=O)cc(C(F)(F)F)n(C)c2=O)ccc1Cl,inactive
2,CC1(C)C(C=C(Cl)Cl)C1C(=O)OC(C#N)c1cccc(Oc2ccccc2)c1 (stereo unspecified),inactive
3,CCOC(=O)C(C)OC(=O)c1cc(Oc2ccc(C(F)(F)F)cc2Cl)ccc1[N+](=O)[O-] (stereo unspecified),inactive
4,Cc1c(COC(=O)[C@@H]2[C@H](/C=C(\Cl)C(F)(F)F)C2(C)C)cccc1-c1ccccc1,inactive

# System: not listed separately
# Test: CCTE_Harrill_HTTr_Apoptosis_DMEM_6hr: (Pilot) CCTE's 6-hour Apoptosis Assessment for the High-Throughput Transcriptomics (HTTr) Platform, in MCF-7 cells cultured in DMEM + 10% fetal bovine serum, Harrill Lab (AID 2283981)
# Source text: This is a cell-based assay that evaluates apoptosis using high content imaging to evaluate activation of caspase-3/7 using the CellEvent Caspase 3/7 Green detection reagent in 384-well format.One of seven assay components measured from the CCTE_Harrill_HTTr_Apoptosis assay. This was part of a pilot experiment. This is a cell-based assay that evaluates apoptosis in MCF-7 cells cultured in DMEM + 10% fetal bovine serum. High content imaging is used to evaluate activation of caspase-3/7 using the CellEvent Caspase 3/7 Green detection reagent. Measurements are taken at 6 hours after chemical dosing in 384-well format.The assay component endpoint CCTE_Harrill_HTTr_Apoptosis_DMEM_6hr was analyzed with bidirectional fitting relation to DMSO as the negative control and baseline of activity. Using a type of viability reporter, gain-of-signal activity can be used to evaluate activation of caspase-3/7 using the CellEvent Caspase 3/7 Green detection reagent to understand changes in apoptosis. To generalize the intended target to other relatable targets, this assay endpoint is annotated to cell cycle, where the subfamily is apoptosis.
# Chemicals were tested in MCF7 cells in an eight point dilution series with a six hour exposure duration.
row,SMILES,outcome
1,C=CCOC(=O)C(C)(C)OC(=O)c1cc(-n2c(=O)cc(C(F)(F)F)n(C)c2=O)ccc1Cl,inactive
2,CC1(C)C(C=C(Cl)Cl)C1C(=O)OC(C#N)c1cccc(Oc2ccccc2)c1 (stereo unspecified),inactive
3,CCOC(=O)C(C)OC(=O)c1cc(Oc2ccc(C(F)(F)F)cc2Cl)ccc1[N+](=O)[O-] (stereo unspecified),inactive
4,Cc1c(COC(=O)[C@@H]2[C@H](/C=C(\Cl)C(F)(F)F)C2(C)C)cccc1-c1ccccc1,inactive

# System: not listed separately
# Test: CCTE_Harrill_HTTr_Apoptosis_DMEM_12hr: (Pilot) CCTE's 12-hour Apoptosis Assessment for the High-Throughput Transcriptomics (HTTr) Platform, in MCF-7 cells cultured in DMEM + 10% fetal bovine serum, Harrill Lab (AID 2283982)
# Outline: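 Caspase-3/7 activity was measured by high-content imaging (CellEvent Caspase 3/7 Green) after a 12-hour exposure of MCF-7 cells grown in DMEM with 10% FBS. Eight-point concentration series, fitted bidirectionally against vehicle.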
row,SMILES,outcome
1,C=CCOC(=O)C(C)(C)OC(=O)c1cc(-n2c(=O)cc(C(F)(F)F)n(C)c2=O)ccc1Cl,inactive
2,CC1(C)C(C=C(Cl)Cl)C1C(=O)OC(C#N)c1cccc(Oc2ccccc2)c1 (stereo unspecified),inactive
3,CCOC(=O)C(C)OC(=O)c1cc(Oc2ccc(C(F)(F)F)cc2Cl)ccc1[N+](=O)[O-] (stereo unspecified),inactive
4,Cc1c(COC(=O)[C@@H]2[C@H](/C=C(\Cl)C(F)(F)F)C2(C)C)cccc1-c1ccccc1,inactive

# System: not listed separately
# Test: CCTE_Harrill_HTTr_Apoptosis_DMEM_24hr: (Pilot) CCTE's 24-hour Apoptosis Assessment for the High-Throughput Transcriptomics (HTTr) Platform, in MCF-7 cells cultured in DMEM + 10% fetal bovine serum, Harrill Lab (AID 2283983)
# Outline: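 Caspase-3/7 activity read by high-content imaging (CellEvent Green reagent) 24 h after dosing. MCF-7 cells grown in DMEM with 10% FBS received an eight-point concentration series; fits were bidirectional versus DMSO.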
row,SMILES,outcome
1,C=CCOC(=O)C(C)(C)OC(=O)c1cc(-n2c(=O)cc(C(F)(F)F)n(C)c2=O)ccc1Cl,inactive
2,CC1(C)C(C=C(Cl)Cl)C1C(=O)OC(C#N)c1cccc(Oc2ccccc2)c1 (stereo unspecified),inactive
3,CCOC(=O)C(C)OC(=O)c1cc(Oc2ccc(C(F)(F)F)cc2Cl)ccc1[N+](=O)[O-] (stereo unspecified),inactive
4,Cc1c(COC(=O)[C@@H]2[C@H](/C=C(\Cl)C(F)(F)F)C2(C)C)cccc1-c1ccccc1,inactive

# System: not listed separately
# Test: CCTE_Harrill_HTTr_Apoptosis_PRF_DMEM_6hr: (Pilot) CCTE's 6-hour Apoptosis Assessment for the High-Throughput Transcriptomics (HTTr) Platform, in MCF-7 cells cultured phenol red-free DMEM + 10% charcoal-stripped fetal bovine serum, Harrill Lab (AID 2283984)
# Outline: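 Caspase-3/7 activity (CellEvent Green) read by high-content imaging 6 h after dosing, eight concentrations. Cells: MCF-7, phenol red-free DMEM with 10% charcoal-stripped serum. Curves fit both directions against DMSO.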
row,SMILES,outcome
1,C=CCOC(=O)C(C)(C)OC(=O)c1cc(-n2c(=O)cc(C(F)(F)F)n(C)c2=O)ccc1Cl,inactive
2,CC1(C)C(C=C(Cl)Cl)C1C(=O)OC(C#N)c1cccc(Oc2ccccc2)c1 (stereo unspecified),inactive
3,CCOC(=O)C(C)OC(=O)c1cc(Oc2ccc(C(F)(F)F)cc2Cl)ccc1[N+](=O)[O-] (stereo unspecified),inactive
4,Cc1c(COC(=O)[C@@H]2[C@H](/C=C(\Cl)C(F)(F)F)C2(C)C)cccc1-c1ccccc1,inactive

# System: not listed separately
# Test: CCTE_Harrill_HTTr_Apoptosis_PRF_DMEM_12hr: (Pilot) CCTE's 12-hour Apoptosis Assessment for the High-Throughput Transcriptomics (HTTr) Platform, in MCF-7 cells cultured in phenol red-free DMEM + 10% charcoal-stripped fetal bovine serum, Harrill Lab (AID 2283985)
# Source text: This is a cell-based assay that evaluates apoptosis using high content imaging to evaluate activation of caspase-3/7 using the CellEvent Caspase 3/7 Green detection reagent in 384-well format.One of seven assay components measured from the CCTE_Harrill_HTTr_Apoptosis assay. This was part of a pilot experiment. This is a cell-based assay that evaluates apoptosis in MCF-7 cells cultured in phenol red-free DMEM + 10% charcoal-stripped fetal bovine serum. High content imaging is used to evaluate activation of caspase-3/7 using the CellEvent Caspase 3/7 Green detection reagent. Measurements are taken at 12 hours after chemical dosing in 384-well format.The assay component endpoint CCTE_Harrill_HTTr_Apoptosis_PRF_DMEM_12hr was analyzed with bidirectional fitting relation to DMSO as the negative control and baseline of activity. Using a type of viability reporter, gain-of-signal activity can be used to evaluate activation of caspase-3/7 using the CellEvent Caspase 3/7 Green detection reagent to understand changes in apoptosis. To generalize the intended target to other relatable targets, this assay endpoint is annotated to cell cycle, where the subfamily is apoptosis.
# Chemicals were tested in MCF7 cells in an eight point dilution series with a twelve hour exposure duration.
row,SMILES,outcome
1,C=CCOC(=O)C(C)(C)OC(=O)c1cc(-n2c(=O)cc(C(F)(F)F)n(C)c2=O)ccc1Cl,inactive
2,CC1(C)C(C=C(Cl)Cl)C1C(=O)OC(C#N)c1cccc(Oc2ccccc2)c1 (stereo unspecified),inactive
3,CCOC(=O)C(C)OC(=O)c1cc(Oc2ccc(C(F)(F)F)cc2Cl)ccc1[N+](=O)[O-] (stereo unspecified),inactive
4,Cc1c(COC(=O)[C@@H]2[C@H](/C=C(\Cl)C(F)(F)F)C2(C)C)cccc1-c1ccccc1,inactive

# System: not listed separately
# Test: CCTE_Harrill_HTTr_Apoptosis_PRF_DMEM_24hr: (Pilot) CCTE's 24-hour Apoptosis Assessment for the High-Throughput Transcriptomics (HTTr) Platform, in MCF-7 cells cultured in phenol red-free DMEM + 10% charcoal-stripped fetal bovine serum, Harrill Lab (AID 2283986)
# Outline: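 Eight concentrations tested for 24 h on MCF-7 grown in charcoal-stripped serum, phenol red-free DMEM. High content imaging of CellEvent Caspase 3/7 Green signal gives apoptosis read-out, fitted both ways relative to DMSO.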
row,SMILES,outcome
1,C=CCOC(=O)C(C)(C)OC(=O)c1cc(-n2c(=O)cc(C(F)(F)F)n(C)c2=O)ccc1Cl,inactive
2,CC1(C)C(C=C(Cl)Cl)C1C(=O)OC(C#N)c1cccc(Oc2ccccc2)c1 (stereo unspecified),inactive
3,CCOC(=O)C(C)OC(=O)c1cc(Oc2ccc(C(F)(F)F)cc2Cl)ccc1[N+](=O)[O-] (stereo unspecified),inactive
4,Cc1c(COC(=O)[C@@H]2[C@H](/C=C(\Cl)C(F)(F)F)C2(C)C)cccc1-c1ccccc1,inactive

# System: DIO1 (gene 1733)
# Test: CCTE_GLTED_hDIO1: CCTE's human Deiodinase 1 (DIO1) Inhibition Assay, Great Lakes Toxicology and Ecology Division (GLTED) Lab (AID 2283987; active = hit-call score of the fitted dose curve at least 0.9, where 1 is the maximum;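 also: isolated human DIO1 enzyme in a cell-free setup rather than cells; enzyme activity read as free iodide liberated from substrate via Sandell-Kolthoff colorimetry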)
# Outline: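 Steps: human DIO1 enzyme plus test chemical, 3 h incubation; free iodide then quantified in a second Sandell-Kolthoff step by absorbance. DMSO served as negative control and baseline.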
row,SMILES,AC50
1,CCOc1nc(F)cc2nc(S(=O)(=O)Nc3c(Cl)cccc3Cl)nn12,38.8 µM (active)
2,COP(=S)(OC)SCn1nnc2ccccc2c1=O,47.3 µM (active)
3,CCCCOCN(C(=O)CCl)c1c(CC)cccc1CC,37.9 µM (active)
4,OC(c1ccc(Cl)cc1)(c1ccc(Cl)cc1)C(Cl)(Cl)Cl,70.4 µM (active)
5,O=C1C2CC=CCC2C(=O)N1SC(Cl)(Cl)Cl (stereo unspecified),53.8 µM (active)

# Target: Nucleoli Translocation, AR (gene 367) (UniProt P10275)
# Sequence (P10275 whole entry, looked up): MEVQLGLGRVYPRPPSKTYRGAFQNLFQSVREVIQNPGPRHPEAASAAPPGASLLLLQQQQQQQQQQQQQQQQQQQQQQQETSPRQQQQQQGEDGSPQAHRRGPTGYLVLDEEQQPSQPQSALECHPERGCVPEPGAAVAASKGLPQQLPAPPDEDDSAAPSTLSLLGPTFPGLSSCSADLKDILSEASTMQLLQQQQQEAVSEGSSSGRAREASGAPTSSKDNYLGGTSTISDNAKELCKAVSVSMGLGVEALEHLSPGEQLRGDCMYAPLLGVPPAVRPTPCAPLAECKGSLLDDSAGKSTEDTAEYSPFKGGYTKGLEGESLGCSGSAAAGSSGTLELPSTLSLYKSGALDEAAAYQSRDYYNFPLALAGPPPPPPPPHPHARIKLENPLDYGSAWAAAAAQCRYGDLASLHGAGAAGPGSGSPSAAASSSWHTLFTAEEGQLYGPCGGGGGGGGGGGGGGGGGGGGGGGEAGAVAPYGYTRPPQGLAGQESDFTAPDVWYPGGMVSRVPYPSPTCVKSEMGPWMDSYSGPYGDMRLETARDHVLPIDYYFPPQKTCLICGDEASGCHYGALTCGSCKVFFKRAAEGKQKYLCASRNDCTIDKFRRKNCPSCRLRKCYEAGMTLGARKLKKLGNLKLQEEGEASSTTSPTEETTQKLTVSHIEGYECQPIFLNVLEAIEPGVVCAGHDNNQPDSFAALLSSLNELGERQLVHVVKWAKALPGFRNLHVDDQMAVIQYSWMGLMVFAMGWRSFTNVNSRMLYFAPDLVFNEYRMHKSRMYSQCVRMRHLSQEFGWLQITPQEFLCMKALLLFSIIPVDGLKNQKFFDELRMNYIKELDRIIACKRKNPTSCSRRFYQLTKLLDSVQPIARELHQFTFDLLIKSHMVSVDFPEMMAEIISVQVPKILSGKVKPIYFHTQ
# Test: UPITT_HCI_U2OS_AR_TIF2_Nucleoli_Antagonist: University of Pittsburgh U2OS Androgen Receptor-Transcriptional Intermediary Factor 2 (AR-TIF2) Antagonism High Content Imaging Assay for Nucleoli Translocation (AID 2283997; active = hit-call score of the fitted dose curve at least 0.9, where 1 is the maximum)
# Outline: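 An antagonist-mode imaging screen: engineered U2OS (AR-RFP, TIF2-GFP) exposed to 20 uM compound, 0.2% DMSO. Activity reflects nucleolar red fluorescence change relative to DHT baseline.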
SMILES,outcome,AC50
Clc1cccc(C(Cl)(Cl)Cl)n1,inactive,–
CC(C)N1C(=O)N(c2ccccc2)CSC1=NC(C)(C)C,inactive,–
CC1(C)CCC(=Cc2ccc(Cl)cc2)C1(O)Cn1cncn1 (stereo unspecified),–,2.9 µM (active)
COc1ccc(-c2ccccc2)cc1NNC(=O)OC(C)C,inactive,–
COP(=S)(OC)SCn1nnc2ccccc2c1=O,–,31.4 µM (active)
CCCCOCN(C(=O)CCl)c1c(CC)cccc1CC,–,19 µM (active)
COC(=O)c1c(C(F)F)nc(C(F)(F)F)c(C2=NCCS2)c1CC(C)C,inactive,–
CCOP(=O)(OCC)Oc1nc(Cl)c(Cl)cc1Cl,inactive,–
CCCCC(O)(Cn1cncn1)c1ccc(Cl)cc1Cl (stereo unspecified),–,62.7 µM (active)
COCc1cnc(C2=NC(C)(C(C)C)C(=O)N2)c(C(=O)O)c1 (stereo unspecified),inactive,–
CCOc1cc(C(C)(C)C)ccc1C1COC(c2c(F)cccc2F)=N1 (stereo unspecified),inactive,–
Cc1cnc(C2=NC(C)(C(C)C)C(=O)N2)c(C(=O)O)c1 (stereo unspecified),inactive,–
COC(=O)N(C(=O)N1CO[C@@]2(C(=O)OC)Cc3cc(Cl)ccc3C2=N1)c1ccc(OC(F)(F)F)cc1,inactive,–
